Consider eleven molecules from PMC12529666, “Dysregulation of AGO2-miRNA dynamics underlies the AGO2-associated Lessel–Kreienkamp syndrome”.

What all share (experiment): RNA Bind-n-Seq (nitrocellulose filter binding and sequencing); miR-122 guide loaded in AGO2; 60 min incubation; 30 mM Tris pH 8.0, 100 mM potassium acetate, 2 mM magnesium acetate, 0.5 mM TCEP, 0.005% NP-40, 0.01 mg/ml yeast tRNA; 3 nM AGO2-miR-122, 100 nM RNA library; 60; high values mean tight binding
Settings in all cases: protein: recombinant; tags: His6 (N-terminal, pFastBac HTA)

The target in test [1] is AGO2 L192P (Homo sapiens, UniProt Q9UKV8 1-859, L192P;S387D;S824A;S828D;S831D;S834A). An outline of the steps: (§1)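 His-tagged AGO2 was expressed in Sf9 insect cells by baculovirus, loaded with a synthetic guide RNA, and purified by Ni-NTA and a biotinylated capture oligo. Bound RNA was extracted, reverse-transcribed, barcode-amplified and Illumina-sequenced. Fold enrichment is each sequence's read fraction divided by its input-library read fraction.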

The target of test [2] is AGO2 A367P (Homo sapiens, UniProt Q9UKV8 1-859, A367P;S387D;S824A;S828D;S831D;S834A). The essentials: as §1
Test [3] concerns the target AGO2 T357M (Homo sapiens, UniProt Q9UKV8 1-859, T357M;S387D;S824A;S828D;S831D;S834A). The essentials:
as §1

The target in test [4] is AGO2 F182del (Homo sapiens, UniProt Q9UKV8 1-859, S387D;S824A;S828D;S831D;S834A;del182-182). An outline of the steps: as §1
Chain of AGO2 F182del (Q9UKV8 other isoform, or with tags, fused parts or gaps S387D;S824A;S828D;S831D;S834A;del182-182): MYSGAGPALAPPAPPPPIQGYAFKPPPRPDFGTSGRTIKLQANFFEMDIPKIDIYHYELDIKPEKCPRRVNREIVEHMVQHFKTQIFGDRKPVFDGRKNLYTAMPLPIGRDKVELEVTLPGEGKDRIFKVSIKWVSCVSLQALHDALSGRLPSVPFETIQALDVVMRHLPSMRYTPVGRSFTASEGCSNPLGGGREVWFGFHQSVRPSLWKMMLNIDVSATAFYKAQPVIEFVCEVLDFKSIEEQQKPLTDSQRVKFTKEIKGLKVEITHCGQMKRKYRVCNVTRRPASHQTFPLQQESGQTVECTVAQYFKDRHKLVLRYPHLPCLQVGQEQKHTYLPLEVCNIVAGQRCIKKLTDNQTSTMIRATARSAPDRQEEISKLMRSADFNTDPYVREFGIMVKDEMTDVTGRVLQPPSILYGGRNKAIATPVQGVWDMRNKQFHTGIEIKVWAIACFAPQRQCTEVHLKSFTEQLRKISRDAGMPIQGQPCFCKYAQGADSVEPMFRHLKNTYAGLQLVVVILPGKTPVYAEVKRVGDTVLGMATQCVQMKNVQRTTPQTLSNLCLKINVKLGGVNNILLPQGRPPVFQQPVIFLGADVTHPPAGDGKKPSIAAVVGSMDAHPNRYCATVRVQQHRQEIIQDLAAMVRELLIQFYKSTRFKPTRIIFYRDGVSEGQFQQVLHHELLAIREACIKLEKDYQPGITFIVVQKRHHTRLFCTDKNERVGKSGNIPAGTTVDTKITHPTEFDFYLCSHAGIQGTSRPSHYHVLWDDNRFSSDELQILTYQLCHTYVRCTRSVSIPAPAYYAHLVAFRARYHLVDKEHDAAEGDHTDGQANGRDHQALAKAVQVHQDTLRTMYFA

Chain of AGO2 T357M (Q9UKV8 whole entry T357M/S387D/S824A/S828D/S831D/S834A): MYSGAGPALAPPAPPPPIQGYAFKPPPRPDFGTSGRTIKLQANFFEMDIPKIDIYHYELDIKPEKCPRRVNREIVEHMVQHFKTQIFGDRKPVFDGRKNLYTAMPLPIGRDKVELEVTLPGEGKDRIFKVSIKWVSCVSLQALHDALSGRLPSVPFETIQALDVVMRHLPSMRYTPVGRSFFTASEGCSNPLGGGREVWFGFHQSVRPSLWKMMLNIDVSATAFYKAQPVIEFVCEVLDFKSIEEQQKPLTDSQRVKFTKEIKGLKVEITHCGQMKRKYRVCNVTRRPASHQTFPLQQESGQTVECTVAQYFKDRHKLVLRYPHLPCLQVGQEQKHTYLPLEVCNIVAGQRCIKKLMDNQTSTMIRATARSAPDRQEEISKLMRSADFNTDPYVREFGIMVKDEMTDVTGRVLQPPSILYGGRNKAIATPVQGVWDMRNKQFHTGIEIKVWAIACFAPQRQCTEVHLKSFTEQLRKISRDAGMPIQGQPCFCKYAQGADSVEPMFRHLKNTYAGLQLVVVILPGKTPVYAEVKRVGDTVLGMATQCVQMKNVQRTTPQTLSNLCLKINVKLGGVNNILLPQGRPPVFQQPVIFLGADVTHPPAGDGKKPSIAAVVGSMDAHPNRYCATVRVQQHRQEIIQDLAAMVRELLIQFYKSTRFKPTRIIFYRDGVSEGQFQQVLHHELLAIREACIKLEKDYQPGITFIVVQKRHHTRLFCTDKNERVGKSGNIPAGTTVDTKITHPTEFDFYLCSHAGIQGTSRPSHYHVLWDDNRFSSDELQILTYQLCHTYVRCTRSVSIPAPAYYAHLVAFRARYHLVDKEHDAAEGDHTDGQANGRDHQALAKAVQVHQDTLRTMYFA
Chain of AGO2 L192P (Q9UKV8 whole entry L192P/S387D/S824A/S828D/S831D/S834A): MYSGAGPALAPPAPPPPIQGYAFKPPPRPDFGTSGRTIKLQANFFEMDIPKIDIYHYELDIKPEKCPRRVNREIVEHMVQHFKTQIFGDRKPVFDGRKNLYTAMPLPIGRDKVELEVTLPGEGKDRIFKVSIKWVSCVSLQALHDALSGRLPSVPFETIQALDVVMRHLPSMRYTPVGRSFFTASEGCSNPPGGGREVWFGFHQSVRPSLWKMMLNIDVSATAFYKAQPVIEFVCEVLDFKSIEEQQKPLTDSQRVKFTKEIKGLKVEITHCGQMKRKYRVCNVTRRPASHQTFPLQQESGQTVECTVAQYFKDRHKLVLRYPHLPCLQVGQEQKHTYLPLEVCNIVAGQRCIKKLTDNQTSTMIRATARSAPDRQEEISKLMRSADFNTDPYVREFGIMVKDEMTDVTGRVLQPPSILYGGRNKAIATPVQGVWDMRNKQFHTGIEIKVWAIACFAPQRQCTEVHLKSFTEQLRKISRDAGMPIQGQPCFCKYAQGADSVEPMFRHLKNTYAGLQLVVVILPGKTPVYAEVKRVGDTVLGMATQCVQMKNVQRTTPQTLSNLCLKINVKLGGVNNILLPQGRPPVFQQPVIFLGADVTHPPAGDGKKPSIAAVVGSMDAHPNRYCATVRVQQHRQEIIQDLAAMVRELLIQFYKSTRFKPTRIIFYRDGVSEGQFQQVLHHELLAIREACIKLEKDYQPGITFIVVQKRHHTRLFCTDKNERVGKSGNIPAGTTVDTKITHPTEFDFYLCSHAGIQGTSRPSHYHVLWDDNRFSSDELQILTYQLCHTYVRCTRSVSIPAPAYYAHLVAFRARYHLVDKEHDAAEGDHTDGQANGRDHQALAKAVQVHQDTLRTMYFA
Chain of AGO2 A367P (Q9UKV8 whole entry A367P/S387D/S824A/S828D/S831D/S834A): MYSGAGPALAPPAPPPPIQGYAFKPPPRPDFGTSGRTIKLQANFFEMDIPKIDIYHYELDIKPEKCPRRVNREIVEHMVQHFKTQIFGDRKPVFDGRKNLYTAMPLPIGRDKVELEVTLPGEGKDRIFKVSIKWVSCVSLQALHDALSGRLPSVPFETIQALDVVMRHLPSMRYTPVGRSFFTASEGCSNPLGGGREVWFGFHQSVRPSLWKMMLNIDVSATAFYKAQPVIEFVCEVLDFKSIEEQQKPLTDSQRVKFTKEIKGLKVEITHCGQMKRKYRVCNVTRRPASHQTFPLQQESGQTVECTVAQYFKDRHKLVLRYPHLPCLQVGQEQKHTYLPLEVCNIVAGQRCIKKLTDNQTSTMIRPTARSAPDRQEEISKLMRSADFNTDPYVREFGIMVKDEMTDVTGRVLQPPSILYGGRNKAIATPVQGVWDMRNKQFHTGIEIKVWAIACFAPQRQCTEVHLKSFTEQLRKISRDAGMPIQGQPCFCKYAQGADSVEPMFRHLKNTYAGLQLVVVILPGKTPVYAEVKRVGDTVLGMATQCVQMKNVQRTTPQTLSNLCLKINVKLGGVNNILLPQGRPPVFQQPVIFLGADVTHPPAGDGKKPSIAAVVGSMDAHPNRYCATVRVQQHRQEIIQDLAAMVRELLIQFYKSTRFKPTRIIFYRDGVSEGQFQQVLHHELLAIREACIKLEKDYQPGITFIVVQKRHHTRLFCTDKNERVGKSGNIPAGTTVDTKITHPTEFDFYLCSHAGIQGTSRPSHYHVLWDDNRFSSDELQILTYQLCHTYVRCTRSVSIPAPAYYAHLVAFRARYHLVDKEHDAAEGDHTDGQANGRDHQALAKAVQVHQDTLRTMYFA

B1: GTGTTCCA (ssRNA)
RNA 1: GAGUUCUACAGUCCGACGAUCCCAACGUGUUCCACACCUGGAAUUCUCGGGUGCCAA
RNA 2: UGGAGUGUGACAAUGGUGUUUG
DNA 1: GATCGTCGGACTGTAGAACTC
DNA 2: TTGGCACCCGAGAATTCCA
modifications: constant regions annealed to DNA blockers; guide miR-122 5' phosphate
Regarding B1, the binding signal in test [1] is 0.444 fold enrichment over input; in test [2] it was 0.197 fold enrichment over input; in test [3], 0.556 fold enrichment over input; in test [4], 0.125 fold enrichment over input.

B2: GTATTCTA (ssRNA)
RNA 1: GAGUUCUACAGUCCGACGAUCCCAACGUAUUCUACACCUGGAAUUCUCGGGUGCCAA
RNA 2: UGGAGUGUGACAAUGGUGUUUG
DNA 1: GATCGTCGGACTGTAGAACTC
DNA 2: TTGGCACCCGAGAATTCCA
modifications: constant regions annealed to DNA blockers; guide miR-122 5' phosphate
For the molecule B2, the binding signal was 0.434 fold enrichment over input in test [1], 0.164 fold enrichment over input in test [2] and 0.606 fold enrichment over input in test [3].

B3: GCACTTTA (ssRNA)
RNA 1: GAGUUCUACAGUCCGACGAUCCCAACGCACUUUACACCUGGAAUUCUCGGGUGCCAA
RNA 2: UGGAGUGUGACAAUGGUGUUUG
DNA 1: GATCGTCGGACTGTAGAACTC
DNA 2: TTGGCACCCGAGAATTCCA
modifications: constant regions annealed to DNA blockers; guide miR-122 5' phosphate
In the case of B3, the binding signal in test [1] was 0.493 fold enrichment over input; in test [2], 0.209 fold enrichment over input; in test [3] it was 0.763 fold enrichment over input; in test [4], 0.122 fold enrichment over input.

B4: ACACTTTG (ssRNA)
RNA 1: GAGUUCUACAGUCCGACGAUCCCAACACACUUUGCACCUGGAAUUCUCGGGUGCCAA
RNA 2: UGGAGUGUGACAAUGGUGUUUG
DNA 1: GATCGTCGGACTGTAGAACTC
DNA 2: TTGGCACCCGAGAATTCCA
modifications: constant regions annealed to DNA blockers; guide miR-122 5' phosphate
As for B4, the binding signal is 0.388 fold enrichment over input in test [1], 0.177 fold enrichment over input in test [2] and 0.494 fold enrichment over input in test [3].

B5: GTACCCTA (ssRNA)
RNA 1: GAGUUCUACAGUCCGACGAUCCCAACGUACCCUACACCUGGAAUUCUCGGGUGCCAA
RNA 2: UGGAGUGUGACAAUGGUGUUUG
DNA 1: GATCGTCGGACTGTAGAACTC
DNA 2: TTGGCACCCGAGAATTCCA
modifications: constant regions annealed to DNA blockers; guide miR-122 5' phosphate
Take B5: the binding signal is 0.468 fold enrichment over input in test [1], 0.168 fold enrichment over input in test [2] and 0.602 fold enrichment over input in test [3].

B6: GTATTTTA (ssRNA)
RNA 1: GAGUUCUACAGUCCGACGAUCCCAACGUAUUUUACACCUGGAAUUCUCGGGUGCCAA
RNA 2: UGGAGUGUGACAAUGGUGUUUG
DNA 1: GATCGTCGGACTGTAGAACTC
DNA 2: TTGGCACCCGAGAATTCCA
modifications: constant regions annealed to DNA blockers; guide miR-122 5' phosphate
B6: the values for the binding signal in test [1], in test [2] and in test [3] were 0.481 fold enrichment over input, 0.166 fold enrichment over input and 0.617 fold enrichment over input, respectively.

B7: ACACCCTG (ssRNA)
RNA 1: GAGUUCUACAGUCCGACGAUCCCAACACACCCUGCACCUGGAAUUCUCGGGUGCCAA
RNA 2: UGGAGUGUGACAAUGGUGUUUG
DNA 1: GATCGTCGGACTGTAGAACTC
DNA 2: TTGGCACCCGAGAATTCCA
modifications: constant regions annealed to DNA blockers; guide miR-122 5' phosphate
For the molecule B7, the binding signal is 0.472 fold enrichment over input in test [1], 0.217 fold enrichment over input in test [2], 0.558 fold enrichment over input in test [3] and 0.942 fold enrichment over input in test [4].

B8: ATACCCTA (ssRNA)
RNA 1: GAGUUCUACAGUCCGACGAUCCCAACAUACCCUACACCUGGAAUUCUCGGGUGCCAA
RNA 2: UGGAGUGUGACAAUGGUGUUUG
DNA 1: GATCGTCGGACTGTAGAACTC
DNA 2: TTGGCACCCGAGAATTCCA
modifications: constant regions annealed to DNA blockers; guide miR-122 5' phosphate
In the case of B8, the binding signal in test [1] was 0.447 fold enrichment over input; in test [2] it was 0.148 fold enrichment over input; in test [3], 0.496 fold enrichment over input.

B9: GTGCTCTA (ssRNA)
RNA 1: GAGUUCUACAGUCCGACGAUCCCAACGUGCUCUACACCUGGAAUUCUCGGGUGCCAA
RNA 2: UGGAGUGUGACAAUGGUGUUUG
DNA 1: GATCGTCGGACTGTAGAACTC
DNA 2: TTGGCACCCGAGAATTCCA
modifications: constant regions annealed to DNA blockers; guide miR-122 5' phosphate
Take B9: the binding signal in test [1] was 0.463 fold enrichment over input; in test [2] it was 0.178 fold enrichment over input; in test [3] it was 0.601 fold enrichment over input.

B10: GCGTTCCG (ssRNA)
RNA 1: GAGUUCUACAGUCCGACGAUCCCAACGCGUUCCGCACCUGGAAUUCUCGGGUGCCAA
RNA 2: UGGAGUGUGACAAUGGUGUUUG
DNA 1: GATCGTCGGACTGTAGAACTC
DNA 2: TTGGCACCCGAGAATTCCA
modifications: constant regions annealed to DNA blockers; guide miR-122 5' phosphate
Take B10: the binding signal in test [1] was 0.404 fold enrichment over input; in test [2], 0.149 fold enrichment over input; in test [3], 0.583 fold enrichment over input.

B11: GTGCTTCA (ssRNA)
RNA 1: GAGUUCUACAGUCCGACGAUCCCAACGUGCUUCACACCUGGAAUUCUCGGGUGCCAA
RNA 2: UGGAGUGUGACAAUGGUGUUUG
DNA 1: GATCGTCGGACTGTAGAACTC
DNA 2: TTGGCACCCGAGAATTCCA
modifications: constant regions annealed to DNA blockers; guide miR-122 5' phosphate
For the molecule B11, the binding signal is 0.507 fold enrichment over input in test [1], 0.218 fold enrichment over input in test [2], 0.615 fold enrichment over input in test [3] and 0.235 fold enrichment over input in test [4].
